{
  "source": "PubChem BioAssay AID1851",
  "about": "(National Center for Advancing Translational Sciences (NCATS), 2009)",
  "note": "The whole screen tested about 16,000 compounds, of which about 4,000 (25%) were called active. About 26% were inconclusive and are not listed. The list is a sample of the results. A number with no mark means an inactive call. Calls follow the shape of the dose curve; as a rule, active = well fitted curve in the direction sought with a large enough effect; inconclusive = small, poorly fitted or top-dose-only effect, or effect the other way; inactive = no such curve, though single readings can be large or run the other way. Square brackets hold non-standard residues; d marks the D form. Peptide text beside a SMILES is read from it. % is scaled to controls: 0 for no effect and ±100 for the full control effect.",
  "data": [
    {"molecular_target": "Cytochrome P450 2C9 (Homo sapiens) (UniProt P11712)", "sequence (P11712 whole entry, looked up)": "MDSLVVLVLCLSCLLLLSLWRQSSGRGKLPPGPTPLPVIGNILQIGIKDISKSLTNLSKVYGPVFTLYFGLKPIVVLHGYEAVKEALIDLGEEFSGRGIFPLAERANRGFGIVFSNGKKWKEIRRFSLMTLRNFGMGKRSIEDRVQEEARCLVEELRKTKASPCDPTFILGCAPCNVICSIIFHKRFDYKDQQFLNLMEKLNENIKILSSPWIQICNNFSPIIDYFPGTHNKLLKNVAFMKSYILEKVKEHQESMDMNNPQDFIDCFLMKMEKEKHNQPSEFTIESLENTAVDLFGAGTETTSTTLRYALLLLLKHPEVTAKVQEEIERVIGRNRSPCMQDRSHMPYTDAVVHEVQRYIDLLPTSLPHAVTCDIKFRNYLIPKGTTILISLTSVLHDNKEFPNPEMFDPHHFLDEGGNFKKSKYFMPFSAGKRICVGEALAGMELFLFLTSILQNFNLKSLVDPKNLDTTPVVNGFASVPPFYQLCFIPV", "assay": "Cytochrome panel assay with activity outcomes", "settings": "recombinant CYP, pro-luciferin dealkylation, luminescence, p450-cyp2c9; series mostly up to 57.1 µM", "values": [
      {"molecule": "CCS(=O)(=O)N1CCC(C(=O)NCC2CCCO2)CC1", "note": "(centres undefined)", "AC50": "inactive"},
      {"molecule": "Cc1ccccc1/C=C1\\OC(=O)c2ccccc21", "AC50": "inactive"},
      {"molecule": "O=C(N/N=C/c1cccc(Oc2ccccc2)c1)c1cccc(Br)c1", "AC50": "7.08 µM (active)"},
      {"molecule": "CCn1c(C)c(/C=N/Nc2nc3ccccc3s2)c2ccccc21", "AC50": "inactive"},
      {"molecule": "Cc1ccc(OCC(=O)NNC(=O)CCC(=O)NCc2ccccc2)cc1", "AC50": "inactive"},
      {"molecule": "Cc1[nH]nc(-c2ccc(OCc3cnn(-c4ccccc4)c3)cc2O)c1Oc1ccccc1F", "AC50": "2 µM (active)"},
      {"molecule": "Cc1ccc(-c2nnc(C)c(N3CC(C)OC(C)C3)n2)cc1", "note": "(centres undefined)", "AC50": "17.8 µM (active)"},
      {"molecule": "CC(C)(C)c1ccc(-c2nnc(SCC(=O)c3ccc4c(c3)OCCO4)o2)cc1", "AC50": "3.16 µM (active)"},
      {"molecule": "CC(=O)N1CCN(C(=O)CC2OC(=O)c3ccccc32)CC1", "note": "(centres undefined)", "AC50": "15.8 µM (active)"},
      {"molecule": "Oc1cccc2ccc(SSc3ccc4cccc(O)c4n3)nc12", "AC50": "1.58 µM (active)"},
      {"molecule": "COCC(=O)N/N=C/c1ccc(Sc2nc3ccccc3s2)o1", "AC50": "inactive"},
      {"molecule": "CC1=CC(=C2C(=O)c3ccccc3C2=O)C=C(C)O1", "AC50": "2.51 µM (active)"},
      {"molecule": "CCCc1c(-c2ccc(O)cc2)nn(-c2ccc(O)cc2)c1-c1ccc(O)cc1", "AC50": "inactive"},
      {"molecule": "CCOC(=O)c1c(NC(=O)C2C3CCC(O3)C2C(=O)O)sc(C)c1-c1ccc(C)cc1", "note": "(centres undefined)", "AC50": "inactive"},
      {"molecule": "CCc1c(O)c2c(c(O)c1C(C)=O)C(=O)c1c(cc(O)c(C(=O)O)c1C(=O)O)C2=O", "activity, negative = inhibition": "-13.4% [at 11.4 µM]"},
      {"molecule": "COc1ccc(S(=O)(=O)N(CCc2ccccc2)CC(=O)N2CCOCC2)cc1", "AC50": "inactive"},
      {"molecule": "COc1ccc(S(=O)(=O)n2ccc(-c3cnc(-c4ccccc4)s3)n2)cc1", "AC50": "1.78 µM (active)"},
      {"molecule": "O=C(c1ccco1)N1CCC2(CC1)CN(c1cccc(-c3ccccc3)c1)C2", "AC50": "inactive"},
      {"molecule": "CS(=O)(=O)N1CCC2(CC1)CN(Cc1cc(C(F)(F)F)cc(C(F)(F)F)c1)C2", "AC50": "inactive"},
      {"molecule": "O=S1(=O)CCN(c2ccccc2CC(c2c[nH]c3ccccc23)c2c[nH]c3ccccc23)CC1", "AC50": "3.16 µM (active)"},
      {"molecule": "Cc1ccccc1-c1cncnc1NCc1ccccc1", "activity, negative = inhibition": "-7.47% [at 2.29 µM]"},
      {"molecule": "CN(C)c1ncc2nc(-c3ccccc3)c(=O)n(CCc3ccccc3)c2n1", "AC50": "0.631 µM (active)"},
      {"molecule": "COc1cc(OC)cc(C(=O)NCC(=O)OC2CCOC2=O)c1", "note": "(centres undefined)", "AC50": "inactive"},
      {"molecule": "Cc1cc(C)nc(SCCc2cccc[n+]2C)n1", "activity, negative = inhibition": "-3.45% [at 11.4 µM]"},
      {"molecule": "Cc1c(Cl)cnc(NC(=O)COC(=O)CCS(=O)(=O)c2ccccc2)c1Cl", "AC50": "inactive"},
      {"molecule": "Cc1c(C=O)c2ccccn2c1C(=O)c1ccncc1", "AC50": "7.94 µM (active)"},
      {"molecule": "Cc1cccc2c1OCC/C2=N\\NC(=O)COc1ccccc1", "AC50": "15.8 µM (active)"},
      {"molecule": "COc1cc(OC)c2c(c1Cl)O[C@@]1(C2=O)[C@H](C)CC(=O)C[C@@H]1OC", "activity, negative = inhibition": "7.76% [at 25.6 µM]"},
      {"molecule": "C=CCOC(=O)C1=C(C)NC(SCC(=O)OCC)=C(C#N)C1c1ccc(C)cc1", "note": "(centres undefined)", "AC50": "7.94 µM (active)"},
      {"molecule": "COc1cccc(Nc2ncc3nc(CCc4ccccc4)c(=O)n(C4CC4)c3n2)c1", "AC50": "inactive"},
      {"molecule": "NNC(=O)CNc1cccc(Br)c1", "activity, negative = inhibition": "1.94% [at 11.4 µM]"},
      {"molecule": "Cc1noc(C)c1-c1ccc2ncnc(Nc3ccc(F)cc3)c2c1", "activity, negative = inhibition": "-13.2% [at 2.29 µM]"},
      {"molecule": "COc1ccc(OC)c(Nc2nc(-c3sc(NC(=O)c4ccccc4)nc3C)cs2)c1", "AC50": "3.55 µM (active)"},
      {"molecule": "Cc1c(NC(=O)NC(C)N2C(=O)C3C4C=CC(C4)C3C2=O)c(=O)n(-c2ccccc2)n1C", "note": "(centres undefined)", "AC50": "inactive"},
      {"molecule": "CN1CCN(c2ncc3nc(-c4ccc(Cl)cc4)c(=O)n(Cc4ccc(F)cc4)c3n2)CC1", "AC50": "inactive"},
      {"molecule": "O=C(c1cc(C(F)(F)F)cc(C(F)(F)F)c1)N1CCC[C@@]2(CCN(c3ccncc3)C2)C1", "AC50": "inactive"},
      {"molecule": "CCc1cc2c(nc1CC)CCN(CC/C(C)=N/O[C@@H](C)c1cn([C@@H]3COC[C@@H]3O)nn1)C2", "activity, negative = inhibition": "18.9% [at 11.4 µM]"},
      {"molecule": "CC(=O)OC[C@H]1O[C@@H](O/N=C(\\C)CCN2CCCCc3nc(C)c(C)cc32)[C@H](OC(C)=O)[C@@H](OC(C)=O)[C@H]1OC(C)=O", "activity, negative = inhibition": "23.5% [at 11.4 µM]"},
      {"molecule": "c1ccc([C@@H]2CN3CCSC3=N2)cc1", "AC50": "inactive"},
      {"molecule": "O=S(=O)(c1ccccc1)c1cnc(-c2cccnc2)nc1-c1ccc(Cl)cc1Cl", "AC50": "10 µM (active)"},
      {"molecule": "CO[C@@H]1COC(=O)[C@H]2CCCN2C(=O)[C@@H](C)COC(=O)[C@H](COCc2ccccc2)NC(=O)C/C=C\\[C@H]1C", "activity, negative = inhibition": "10.5% [at 11.4 µM]"},
      {"molecule": "c1ccc2c(N3CCOCC3)nc(-c3ccoc3)nc2c1", "activity, negative = inhibition": "11.8% [at 2.29 µM]"},
      {"molecule": "CN=C1S/C(=C\\c2ccc(Sc3ccc(Cl)cc3)o2)C(=O)N1C", "AC50": "1.26 µM (active)"},
      {"molecule": "Cc1ccc(C(=O)COC(=O)CNC(=O)Cc2ccccc2)cc1[N+](=O)[O-]", "AC50": "14.1 µM (active)"},
      {"molecule": "CC(C)Oc1ccc2ccccc2c1C=O", "AC50": "10 µM (active)"},
      {"molecule": "N=c1n(-c2ccccc2)c(O)cc(=O)n1-c1ccccc1", "AC50": "inactive"},
      {"molecule": "NCC(=O)N[C@H](CO)C(=O)O", "note": "(H-Gly-[dS]-OH)", "activity, negative = inhibition": "12.1% [at 11.4 µM]"},
      {"molecule": "O=c1c(-c2ccccc2)nc2cnc(N3CCNCC3)nc2n1-c1ccccc1", "AC50": "inactive"},
      {"molecule": "C#CCN(C)CCCOc1ccc(Cl)cc1Cl", "AC50": "inactive"},
      {"molecule": "CC1(C)CC(=O)c2cn3ncnc3nc2C1", "AC50": "inactive"},
      {"molecule": "Cc1cnc(C(=O)OCC(=O)NC(C)C)cn1", "AC50": "inactive"},
      {"molecule": "Cc1cc2cc(C=O)c(Cl)nc2cc1C", "AC50": "inactive"},
      {"molecule": "Cn1ccnc1C[C@@](C)(O)c1ccccc1", "activity, negative = inhibition": "4.93% [at 11.4 µM]"},
      {"molecule": "COc1ccccc1-c1nccc(NCc2cccc(C)c2)n1", "activity, negative = inhibition": "-8.67% [at 2.29 µM]"},
      {"molecule": "Cc1cc(=O)n2c3ccccc3n(CC(O)CN3CCCCC3)c2c1C#N", "note": "(centres undefined)", "AC50": "inactive"},
      {"molecule": "O=C(c1ccc(C(F)(F)F)cc1)c1c[nH]c(C(=O)NCCCn2ccnc2)c1", "AC50": "1.12 µM (active)"},
      {"molecule": "O=C(CSc1nc2ccccc2s1)N1c2ccccc2Sc2ccccc21", "AC50": "1.12 µM (active)"},
      {"molecule": "CCOC(=O)c1c(C(C)(C)C)oc2ccc(O)cc12", "AC50": "20 µM (active)"},
      {"molecule": "NC(=O)C1CCN(C(=O)OCc2ccccc2)CC1", "AC50": "inactive"}
    ]}
  ]
}
